Experimental data from PubChem BioAssay (NCI).
Compounds without any hit were thinned out: in the full panel of roughly 83,000, 20% have a hit.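 96-well plates, one dose, 48 hours. Percent growth reported; active if below 10.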 A number with no mark means an inactive call. Calls of active or inactive are those of the source.

The molecules below were run on SF-539 CNS (assay: NCI-60 one-dose screen, 48 h (100 = growth as untreated, 0 = no growth, -100 = all killed)). Details: 10 µM unless noted.

SMILES | growth
Cc1nn(-c2ccccc2)c(Oc2ccc(Cl)cc2)c1/C=N\N=c1/sc2ccccc2n1C | 107%
CC(C)Sc1nc(NNC(N)=S)c(C#N)c(-c2ccc(F)cc2)n1 | 91.7%
NC(=O)c1ccc[n+](Cc2ccc(Cl)cc2Cl)c1 | 105%
CCCCCCCC/C=C\CCCCCCCCOc1ccccc1CC(=O)NCC[N+](C)(C)C | 77.5%
O=C1Nc2ccccc2/C1=C/c1cn(C(=O)c2ccc(Cl)cc2)c2ccccc12 | 99.4%
O=C1/C(=C\c2cccnc2)SC(=S)N1CCc1ccc(O)cc1 | 23.2%
COc1ccc(C2C(c3nn[nH]n3)=C(N)Oc3c2ccc2ccccc32)cc1 (stereo unspecified) | 73.7%
COc1ccc(NC(=O)CSc2nnc(-c3cc(-c4ccc(S(N)(=O)=O)cc4)nc4ccccc34)n2-c2ccccc2)cc1 | 78.4%
COc1ccc(-c2csc(C3=C(O)CN(C(C)C)C3=N)n2)cc1OC | 88.9%
Cn1cc(-c2csc(-c3ccccc3)n2)c2cccnc21 | -71% [100 µM] (active)
CCN1CCN(c2cc(C)nc(NCc3cc(Nc4ccnc5cc(Cl)ccc45)ccc3F)n2)CC1 | 55.7%
C#CCOc1nc(C)cc(C)c1C#N | 97.9%
Cc1cc(O)c(C2=NN(c3ccc(S(N)(=O)=O)cc3)C(c3ccccc3Cl)C2)cc1Cl (stereo unspecified) | 41.9%
N#Cc1c(-c2cccc(Cl)c2)cc(-c2cccc(Cl)c2)[nH]c1=O | 82.7%
N=c1sc(Cc2ccc(Cl)cc2)cn1CC(=O)c1ccc(F)cc1 | 85.5%
COc1cc(CCC[P+](c2ccccc2)(c2ccccc2)c2ccccc2)cc2c1OCO2 | 43%
CCCCc1ccc(Nc2ccc(Nc3ccc(CCCC)cc3S(=O)(=O)O)c3c2C(=O)c2ccccc2C3=O)c(S(=O)(=O)O)c1 | 96.5%
COc1ccc2occ(C3=C(c4c[nH]c5ccccc45)C(=O)N(O)C3=O)c2c1 | 102%
CC1(C)OC2C(CO[Si](C)(C)C(C)(C)C)OC(n3c(I)c(C#C[Si](C)(C)C)c(=O)[nH]c3=O)C2O1 (stereo unspecified) | 105%

SMILES | growth
Cc1ccc(S(=O)(=O)NCC[C@@H]2C[C@H]2c2cc3ccccc3s2)cc1 | 98.3%
NC[C@H](O)c1ccc(O)c(O)c1 | 92%
C=C(C)[C@@H]1CC[C@]2(C(=O)NC3CCCCC3)CC[C@]3(C)[C@H](CC[C@@H]4[C@@]5(C)CCC(=O)C(C)(C)[C@@H]5CC[C@]43C)[C@@H]12 | 96.1%
N=C1CCC(=N)c2c1c(O)c1ccccc1c2O | 171%
COC(=O)[C@]12CC[C@@H](C)[C@H](C)[C@@H]1C1=CC[C@@H]3[C@@]4(C)C(C=O)=C[C@@](C)(COC(C)=O)[C@@H]4C(=O)C[C@@]3(C)[C@]1(C)CC2 | 53.7%
COc1cc(/C=N/Nc2ncc(-c3cc4cc5c(cc4o3)OCO5)s2)cc(OC)c1OC | 81.7%
OC(c1cccc(-n2ccc(C(F)(F)F)n2)c1)c1cnccc1NC1CCCCCC1 (stereo unspecified) | 61.3%
COc1ccc(-c2[nH]c(=S)n(C(CC3(C)NCC(=O)N3n3c(-c4ccccc4)cc(C)nc3=S)c3ccc(OC)cc3)c(=O)c2Br)cc1 (stereo unspecified) | 58.4%
Cc1ccc(Cl)c(NS(=O)(=O)c2ccc(-c3cnc(C4CC4)o3)cc2)c1 | -8.06% (active)
O=C(NC(Cc1nnc2n(Cc3ccccc3)c(=O)c3c4c(sc3n12)CCCC4)c1ccc(Cl)cc1)c1ccccc1 (stereo unspecified) | 80.2%
Cc1c(O)cc(-c2cnc(N/N=C\c3ccc(Cl)cc3)s2)c(O)c1C | 78.8%
CCN(CC)CCn1nc2c3c(cccc3c1=O)-c1ccccc1-2 | 30.7%
Fc1c[c-]c(-c2ccccn2)c(F)c1.[CH3-].[Pt+2].c1ccc(P(C[PH+](c2ccccc2)c2ccccc2)c2ccccc2)cc1 | -86.3% (active)
CCN1C(=O)N(CC)C2Nn3c(s/c(=C\c4cccc([N+](=O)[O-])c4)c3=O)=NC21 (stereo unspecified) | 12.8%
N#C/C(=C/C=C/c1cccc(Cl)c1)S(=O)c1ccccc1 (stereo unspecified) | -50.3% (active)
Oc1c(CN2CCCC2)cc(COCc2ccc(Br)cc2)c2cccnc12 | -23.5% (active)
O=C(CCCCCCN1CC(=O)N2[C@@H](c3ccccc3Cl)c3[nH]c4ccccc4c3C[C@H]2C1=O)NO | 60%
COc1ccc(C2CC(c3cccc(OC)c3)=NN2C(=O)c2cc(OC)c(OC)c(OC)c2)cc1 (stereo unspecified) | -16% (active)
CCc1c2c(nc3ccc(OC(=O)OCc4ccc(B5OC(C)(C)C(C)(C)O5)cc4)cc13)-c1cc3c(c(=O)n1C2)COC(=O)[C@]3(O)CC | -62.9% (active)

Each molecule was assayed on UACC-257 melanoma in the same assay as above. Details: 10 µM unless noted.

SMILES | growth
Cc1nn(-c2ccccc2)c(Oc2ccc(Cl)cc2)c1/C=N\N=c1/sc2ccccc2n1C | 91.9%
CC(C)Sc1nc(NNC(N)=S)c(C#N)c(-c2ccc(F)cc2)n1 | 101%
NC(=O)c1ccc[n+](Cc2ccc(Cl)cc2Cl)c1 | 72%
CCCCCCCC/C=C\CCCCCCCCOc1ccccc1CC(=O)NCC[N+](C)(C)C | 88.9%
O=C1Nc2ccccc2/C1=C/c1cn(C(=O)c2ccc(Cl)cc2)c2ccccc12 | 99.7%
O=C1/C(=C\c2cccnc2)SC(=S)N1CCc1ccc(O)cc1 | 38.9%
COc1ccc(C2C(c3nn[nH]n3)=C(N)Oc3c2ccc2ccccc32)cc1 (stereo unspecified) | 89.8%
COc1ccc(NC(=O)CSc2nnc(-c3cc(-c4ccc(S(N)(=O)=O)cc4)nc4ccccc34)n2-c2ccccc2)cc1 | 103%
COc1ccc(-c2csc(C3=C(O)CN(C(C)C)C3=N)n2)cc1OC | 105%
Cn1cc(-c2csc(-c3ccccc3)n2)c2cccnc21 | -27.7% [100 µM] (active)
CCN1CCN(c2cc(C)nc(NCc3cc(Nc4ccnc5cc(Cl)ccc45)ccc3F)n2)CC1 | 69.2%
C#CCOc1nc(C)cc(C)c1C#N | 103%
Cc1cc(O)c(C2=NN(c3ccc(S(N)(=O)=O)cc3)C(c3ccccc3Cl)C2)cc1Cl (stereo unspecified) | 65.2%
N#Cc1c(-c2cccc(Cl)c2)cc(-c2cccc(Cl)c2)[nH]c1=O | 90.2%
N=c1sc(Cc2ccc(Cl)cc2)cn1CC(=O)c1ccc(F)cc1 | 77.5%
COc1cc(CCC[P+](c2ccccc2)(c2ccccc2)c2ccccc2)cc2c1OCO2 | 17.4%
CCCCc1ccc(Nc2ccc(Nc3ccc(CCCC)cc3S(=O)(=O)O)c3c2C(=O)c2ccccc2C3=O)c(S(=O)(=O)O)c1 | 88.3%
COc1ccc2occ(C3=C(c4c[nH]c5ccccc45)C(=O)N(O)C3=O)c2c1 | 99%
CC1(C)OC2C(CO[Si](C)(C)C(C)(C)C)OC(n3c(I)c(C#C[Si](C)(C)C)c(=O)[nH]c3=O)C2O1 (stereo unspecified) | 91.3%

SMILES | growth
Cc1ccc(S(=O)(=O)NCC[C@@H]2C[C@H]2c2cc3ccccc3s2)cc1 | 108%
NC[C@H](O)c1ccc(O)c(O)c1 | 109%
C=C(C)[C@@H]1CC[C@]2(C(=O)NC3CCCCC3)CC[C@]3(C)[C@H](CC[C@@H]4[C@@]5(C)CCC(=O)C(C)(C)[C@@H]5CC[C@]43C)[C@@H]12 | 94.2%
N=C1CCC(=N)c2c1c(O)c1ccccc1c2O | 101%
COC(=O)[C@]12CC[C@@H](C)[C@H](C)[C@@H]1C1=CC[C@@H]3[C@@]4(C)C(C=O)=C[C@@](C)(COC(C)=O)[C@@H]4C(=O)C[C@@]3(C)[C@]1(C)CC2 | 37.8%
COc1cc(/C=N/Nc2ncc(-c3cc4cc5c(cc4o3)OCO5)s2)cc(OC)c1OC | 42.2%
OC(c1cccc(-n2ccc(C(F)(F)F)n2)c1)c1cnccc1NC1CCCCCC1 (stereo unspecified) | -17.8% (active)
COc1ccc(-c2[nH]c(=S)n(C(CC3(C)NCC(=O)N3n3c(-c4ccccc4)cc(C)nc3=S)c3ccc(OC)cc3)c(=O)c2Br)cc1 (stereo unspecified) | 88.9%
Cc1ccc(Cl)c(NS(=O)(=O)c2ccc(-c3cnc(C4CC4)o3)cc2)c1 | 67.8%
O=C(NC(Cc1nnc2n(Cc3ccccc3)c(=O)c3c4c(sc3n12)CCCC4)c1ccc(Cl)cc1)c1ccccc1 (stereo unspecified) | 105%
Cc1c(O)cc(-c2cnc(N/N=C\c3ccc(Cl)cc3)s2)c(O)c1C | 91.2%
CCN(CC)CCn1nc2c3c(cccc3c1=O)-c1ccccc1-2 | 2.85% (active)
Fc1c[c-]c(-c2ccccn2)c(F)c1.[CH3-].[Pt+2].c1ccc(P(C[PH+](c2ccccc2)c2ccccc2)c2ccccc2)cc1 | -4.95% (active)
CCN1C(=O)N(CC)C2Nn3c(s/c(=C\c4cccc([N+](=O)[O-])c4)c3=O)=NC21 (stereo unspecified) | 77.5%
N#C/C(=C/C=C/c1cccc(Cl)c1)S(=O)c1ccccc1 (stereo unspecified) | -46.8% (active)
Oc1c(CN2CCCC2)cc(COCc2ccc(Br)cc2)c2cccnc12 | -29.5% (active)
O=C(CCCCCCN1CC(=O)N2[C@@H](c3ccccc3Cl)c3[nH]c4ccccc4c3C[C@H]2C1=O)NO | 51.7%
COc1ccc(C2CC(c3cccc(OC)c3)=NN2C(=O)c2cc(OC)c(OC)c(OC)c2)cc1 (stereo unspecified) | 65%
CCc1c2c(nc3ccc(OC(=O)OCc4ccc(B5OC(C)(C)C(C)(C)O5)cc4)cc13)-c1cc3c(c(=O)n1C2)COC(=O)[C@]3(O)CC | -60% (active)
